Reference: PubChem BioAssay AID1159580 (chemical genetic matrix, 2015)
About 2,000 (36%) of roughly 5,500 compounds were called active. Not shown: some 18% with an inconclusive outcome. Rule as the data show it: active = normalized growth mostly below about 0.91 (no sharp cut-off); inconclusive = no clear call, values can overlap the other calls; inactive = mostly above about 0.92. The list shows a part of the results.

Assay: chemical genetic growth profiling, strain panel (AID 1159580);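 also: tested at 20 µM; growth read once vehicle control cultures reached saturation at 30 °C; 1 = growth at the plate median or of vehicle wells; lower values mean less growth of the strain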
Conditions: growth OD

Measured: normalized growth

CCNS(=O)(=O)c1cc(Cl)sc1Cl
inactive: S. cerevisiae deletion strains, locus YAL013W, strain DEP1, hits give low values 0.992 | S. cerevisiae deletion strains, locus YBR229C, strain ROT2, hits give low values 1.02 | S. cerevisiae deletion strains, locus YDL101C, strain DUN1, hits give low values 0.99 | S. cerevisiae deletion strains, locus YDL134C, strain PPH21, hits give low values 1.01 | S. cerevisiae deletion strains, locus YDR150W, strain NUM1, hits give low values 0.947 | S. cerevisiae deletion strains, locus YEL061C, strain CIN8, hits give low values 0.995 | S. cerevisiae deletion strains, locus YGR078C, strain PAC10, hits give low values 1 | S. cerevisiae deletion strains, locus YGR229C, strain SMI1, hits give low values 0.994 | S. cerevisiae deletion strains, locus YHR030C, strain SLT2, hits give low values 1.05 | S. cerevisiae deletion strains, locus YHR087W, strain rtc3, hits give low values 1 | S. cerevisiae deletion strains, locus YJR043C, strain POL32, hits give low values 1.01 | S. cerevisiae deletion strains, locus YJR075W, strain HOC1, hits give low values 1.01 | S. cerevisiae deletion strains, locus YKL190W, strain CNB1, hits give low values 1 | S. cerevisiae deletion strains, locus YLR039C, strain RIC1, hits give low values 0.989 | S. cerevisiae deletion strains, locus YLR058C, strain SHM2 (second series), hits give low values 1.04 | S. cerevisiae deletion strains, locus YLR085C, strain ARP6, hits give low values 0.983 | S. cerevisiae deletion strains, locus YLR262C, strain YPT6, hits give low values 0.985 | S. cerevisiae deletion strains, locus YML094W, strain GIM5, hits give low values 1.01 | S. cerevisiae deletion strains, locus YMR219W, strain ESC1, hits give low values 0.994 | S. cerevisiae deletion strains, locus YMR263W, strain SAP30, hits give low values 1.01 | S. cerevisiae deletion strains, locus YMR307W, strain GAS1, hits give low values 0.976 | S. cerevisiae deletion strains, locus YNL153C, strain GIM3, hits give low values 1.01 | S. cerevisiae deletion strains, locus YNL298W, strain CLA4 (second series), hits give low values 1.05 | S. cerevisiae deletion strains, locus YNL322C, strain KRE1, hits give low values 0.992 | S. cerevisiae deletion strains, locus YNR030W, strain Alg12, hits give low values 1.01 | S. cerevisiae deletion strains, locus YOL006C, strain TOP1, hits give low values 1.02 | S. cerevisiae deletion strains, locus YPL055C, strain LGE1, hits give low values 1.12 | S. cerevisiae deletion strains, locus YPL241C, strain CIN2, hits give low values 1.01 | S. cerevisiae deletion strains, locus YPR135W, strain CTF4, hits give low values 1.13 | S. cerevisiae strains, strain wild type, hits give low values 0.998
